This is a sample that favours compounds with a hit; in the whole collection about 8.7% have one here.
VACV mCherry inh – inhibitors of vaccinia virus infection (mCherry reporter signal); Vaccinia virus mCherry reporter infection, fluorescence; Potency, µM (top dose mostly 36.5 µM), for inactives: at the highest dose activity change, negative = inhibition, most hits filed as inhibitors; hit rate 0.63% among 310,000; AID 720579; calls by dose curve; tested in A549 cells; further: nearly all actives have a fitted effect of over 35% in size
AMA1-RON2 inh – inhibitors of Plasmodium falciparum AMA1-RON2 interaction; hit rate 0.2% among 360,000; Potency, µM (doses to about 58.2 µM), without a hit: at the top dose activity change, negative = inhibition, hits mostly inhibitors; AlphaScreen AMA1-biotinylated RON2 peptide binding;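 further: 0% = vehicle wells and -100% = peptide control; nearly all actives have a fitted effect of over 45% in size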
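AMA1 (3D7) with his tag at 25 nM final met compounds first, then biotinylated RON2 peptide at 25 nM; detection used donor plus acceptor beads, 10 µg/mL apiece, read by AlphaScreen after 30 min at room temperature.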
Pf growth 96h – inhibits malaria parasite growth, 96 h. hit rate 6.9% among 320,000. P. falciparum luciferase reporter growth, 96 h. Potency, µM (series often up to 28.7 µM), inactives show at the top dose activity change, negative = inhibition, hits mostly inhibitors
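Compounds incubated with erythrocytes infected by luciferase-expressing P. falciparum (2% hematocrit, 0.05% parasitemia final) for 96 hours, 37 C in 5% CO2. Growth inhibition scored as decreased luciferase luminescence.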
Vaccinia Venus – vaccinia inhibition (Venus reporter); Vaccinia virus Venus reporter expression, fluorescence; Potency, µM (highest dose often 36.5 µM), without a hit: at the highest dose activity change, negative = inhibition, most hits filed as inhibitors; hit rate 0.46% among 330,000; AID 720580; calls by dose curve; tested in A549 cells; further: nearly all actives have a fitted effect of over 30% in size
Pf growth 48h – P. falciparum growth inhibition at 48 hours (one generation); P. falciparum luciferase growth in erythrocytes, 48 h; hit rate 5.9% among 310,000; AID 504832; Potency, µM (titrated, usually from 28.7 µM), without a hit: top-dose activity change, negative = inhibition, usual class: inhibitors
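Luciferase-expressing parasites in RBCs, 2% Hct / 0.1% parasitemia final; RPMI 1640 + 0.5% Albumax; 37 C, 5% CO2, one generation; luminescence read-out, lower signal = inhibition.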
* = called active by the depositor; i = inactive; ? = inconclusive; nt = no result shown; [ ] = remark or other dose. Unless noted, the call rests on the fitted dose curve; in most records, active means well fitted curve in the direction sought with a large enough effect; inconclusive means small, poorly fitted or top-dose-only effect, or another doubt; inactive means no such curve, though single readings can be large; an effect the other way counts as inactive or inconclusive. Unless noted, on the % scale 0 is the no-effect control and ±100 the full control effect; potency means the concentration at half of the fitted maximal effect.

SMILES	VACV mCherry inh	AMA1-RON2 inh	Pf growth 96h	Vaccinia Venus	Pf growth 48h
CCCC(C(=O)Nc1ccncc1)c1ccccc1 (stereo unspecified)	-8%	26%	2.9µM*	-5%	?
CC1(C)NC(C(=O)O)Cc2c1[nH]c1ccccc21 (stereo unspecified)	1%	-1%	-2%	2%	30%
O=C(NCc1ccccn1)C(=O)N/N=C/c1ccc2c(c1)OCO2	nt	90%	4.7µM*	nt	20%
CCN(CC)c1ccc(C=C(c2nnnn2-c2ccc(C)cc2)c2nnnn2-c2ccc(C)cc2)cc1	nt	11%	?	nt	1.7µM*
C[N+]1(CC(=O)c2ccc3c(c2)CCCC3)CCOCC1	-15%	nt	nt	7%	nt
COc1ccc(CCN2C(=O)c3ccccc3NC2c2cc(Cl)c(O)c(OC)c2)cc1 (stereo unspecified)	?	-13%	5.2µM*	-17%	?
CCN(CC)C(=O)[C@H]1CC(CC(=O)NC/C=C(\C)CCC=C(C)C)C(=O)N2CCc3c([nH]c4ccc(OC)cc34)[C@]12C (stereo partly specified)	13µM*	?	nt	?	nt
COc1ccc([C@H]2CC(=O)C=C(c3ccccc3-c3ccccc3)C2)cc1	-13%	-2%	13µM*	-29%	?
CN(C)N1C(N)=C(C#N)C(c2cccnc2)C2=C1CCCC2=O (stereo unspecified)	-6%	-20%	13µM*	-5%	-17%
CCOc1ccc(CNC(=O)Nc2ccc3c(c2)N(C)C(=O)c2ccccc2S3)cc1	?	nt	nt	-28%	nt
COc1ccc(NC(=O)CN2CCN(Cc3ccccc3Cl)S2(=O)=O)cc1Cl	6%	nt	nt	4%	nt
CCCSc1ncc(Cl)c(C(=O)N(Cc2ccc(N(C)C)cc2)C2CCS(=O)(=O)C2)n1 (stereo unspecified)	-18%	nt	nt	-15%	nt
CCN(CC)c1ccc2cc(C(N)=O)c(=O)oc2c1	?	9%	10µM*	?	109%
COc1ccc(C(=O)Nc2cccc(C(=O)N3CCN(C)CC3)c2)cc1	nt	2%	0.13µM*	-14%	136%
COCc1ccc(CN2CCC(CO)(CC3CCCCO3)CC2)o1 (stereo unspecified)	-3%	23%	?	-7%	8%
CCOC(=O)c1cc(-c2ccccc2)n(CC(=O)NC2CCC(C)CC2)c1C (stereo unspecified)	-16%	nt	nt	-12%	nt
COc1ccc(N2C(=O)[C@@H]3[C@H](C2=O)[C@H]2C=CC=NN2[C@@H]3C(=O)Nc2ccc(Cl)cc2)cc1	nt	7%	-17%	nt	?
Cc1ccc(NC(=O)CCN2C(=O)c3ccccc3C2=O)cc1	-9%	-1%	12µM*	-12%	3%
CN(C)c1ccc(CNC(=O)C2CCN(S(=O)(=O)c3ccc4c(ccn4C)c3)CC2)cc1	-15%	nt	nt	0%	nt
CC(=O)C1=C(c2ccccc2)N(C(C)=O)n2c(C)nnc2S1	nt	-4%	-20%	nt	2.3µM*
CCC(NC(=S)NC1CCCCC1)c1ccc(C)cc1 (stereo unspecified)	nt	nt	7.4µM*	nt	?
Cc1ccc(C)c(CSc2nc3ncccc3[nH]2)c1	-19%	nt	nt	-17%	nt
CCOC(=O)c1cnc2cc(-c3ccc(OCC)cc3)nn2c1-c1ccccc1	-23%	nt	nt	-16%	nt
COc1ccc(-c2cc(C(=O)Nc3c(C)nn(Cc4ccccc4C)c3C)no2)cc1	-13%	nt	nt	-23%	nt
COc1ccc(CN2C(=NC(=O)C3CCCCC3)SC3CS(=O)(=O)CC32)cc1 (stereo unspecified)	-2%	2%	15µM*	-8%	?
SMILES	VACV mCherry inh	AMA1-RON2 inh	Pf growth 96h	Vaccinia Venus	Pf growth 48h
O=C1CCCC2=C1C(c1ccccc1)CC(=O)N2c1ccccc1 (stereo unspecified)	nt	-3%	13µM*	?	-13%
CCC(C)c1ccc(OCC(=O)Nc2ccc(-c3nc4ncccc4o3)cc2)cc1 (stereo unspecified)	-11%	nt	nt	-11%	nt
Cc1cc(C)n2nnnc2c1C#N	nt	36%	13µM*	nt	18%
COc1cc2ncnc(NCc3ccc4c(c3)OCO4)c2cc1OC	nt	-7%	?	nt	12µM*
COCc1ccc(CN2CCC(C(=O)Nc3cccc(-c4cccc(Cl)c4)c3)CC2)o1	?	?	?	?	13µM*
CCc1cccc(Nc2ncnc3onc(-c4ccc(F)cc4)c23)c1	-1%	nt	nt	0%	nt
CCOC(=O)N1CCN(C(=O)CSc2nc3c([nH]c4ccccc43)c(=O)n2CCOC)CC1	-10%	-3%	12µM*	-1%	?
Cc1ccc2c(c1)[C@H]1[C@H](CO2)[C@H](c2ccccc2)[C@]2(C)C(=O)Nc3cc(Cl)ccc3C(=O)N12	?	-3%	9.3µM*	-28%	8.3µM*
COCCNC(=S)N/N=C/c1ccc(OCc2ccc(C(=O)OC)cc2)c(OC)c1	-4%	91%	36%	-11%	22%
CCOc1ccc(NC(=O)c2ccc3c(=O)n4nc(Nc5ccccc5C)sc4nc3c2)cc1	-26%	nt	nt	-20%	nt
COCC(=O)N1C[C@H]2CON(C)[C@H]2C[C@H]1c1ccc(N2CCCCC2)cc1	11%	3%	nt	-2%	nt
CCOC(=O)N1CCC2(CC1)C(C#N)=C(N)OC1=C2C(=O)CC(C)C1 (stereo unspecified)	nt	6%	6.6µM*	nt	-11%
CCOC(=O)c1cc2c(=O)[nH]ccc2nc1C(F)(F)F	-2%[7.34 µM]	-13%	6.6µM*	-2%[7.34 µM]	?
CN1CCCc2cc(/C=C/c3ccnc4ccccc34)ccc21	-10%	nt	nt	33%	nt
CN(C)S(=O)(=O)c1ccc(NC(=O)CSc2nc3ccccc3n2-c2ccccc2)cc1	?	-17%	2.3µM*	-21%	5.9µM*
O=C(O)c1ccccc1C(=O)N1CC=C(c2ccccc2)CC1	nt	-3%	37%	-19%	?
CN(C)S(=O)(=O)c1cccc(NC(=O)CSc2nc3ccccc3n2-c2ccccc2)c1	?	-6%	?	?	?
CC(C)Cn1c(SCC(=O)NCc2ccc(Cl)cc2)nnc1-c1cccc(S(=O)(=O)N2CCOCC2)c1	i	7%	9.3µM*	-20%	?
CC(C)c1ccc(NC(=O)CN2C(=O)C3(SCC(=O)N3c3ccc(F)cc3)c3ccccc32)cc1 (stereo unspecified)	-28%	nt	nt	?	nt
CCCCC(CC)C(=O)Nc1cc(C(=O)NCCC)ccc1N1CCC2(CC1)CC(c1ccccc1)=NO2 (stereo unspecified)	-12%	-3%	1.5µM*	-10%	-38%
O=C(Nc1cc(C(F)(F)F)ccc1Cl)C1CCN(c2nnc(-n3cccc3)s2)CC1	nt	-1%	11%	-12%	8.3µM*
